Laboratory results: the supplement of paper PMC3334620
Whole data set: some 33,000 sequences, median “E-score (-0.5 to 0.5)” near -0.016, cut for the highest 2% near 0.3. The sample as a whole holds a higher share of the highest values than the screen did.

These sequences were tested against T1, Yer184c (UniProt P39961) (assay: PBM E-score (8-mer binding enrichment) (E-score (-0.5 to 0.5)); higher = stronger / more preferred TF binding). Conditions: protein concentration: 100 nM; construct: GST-full length.
T1 sequence: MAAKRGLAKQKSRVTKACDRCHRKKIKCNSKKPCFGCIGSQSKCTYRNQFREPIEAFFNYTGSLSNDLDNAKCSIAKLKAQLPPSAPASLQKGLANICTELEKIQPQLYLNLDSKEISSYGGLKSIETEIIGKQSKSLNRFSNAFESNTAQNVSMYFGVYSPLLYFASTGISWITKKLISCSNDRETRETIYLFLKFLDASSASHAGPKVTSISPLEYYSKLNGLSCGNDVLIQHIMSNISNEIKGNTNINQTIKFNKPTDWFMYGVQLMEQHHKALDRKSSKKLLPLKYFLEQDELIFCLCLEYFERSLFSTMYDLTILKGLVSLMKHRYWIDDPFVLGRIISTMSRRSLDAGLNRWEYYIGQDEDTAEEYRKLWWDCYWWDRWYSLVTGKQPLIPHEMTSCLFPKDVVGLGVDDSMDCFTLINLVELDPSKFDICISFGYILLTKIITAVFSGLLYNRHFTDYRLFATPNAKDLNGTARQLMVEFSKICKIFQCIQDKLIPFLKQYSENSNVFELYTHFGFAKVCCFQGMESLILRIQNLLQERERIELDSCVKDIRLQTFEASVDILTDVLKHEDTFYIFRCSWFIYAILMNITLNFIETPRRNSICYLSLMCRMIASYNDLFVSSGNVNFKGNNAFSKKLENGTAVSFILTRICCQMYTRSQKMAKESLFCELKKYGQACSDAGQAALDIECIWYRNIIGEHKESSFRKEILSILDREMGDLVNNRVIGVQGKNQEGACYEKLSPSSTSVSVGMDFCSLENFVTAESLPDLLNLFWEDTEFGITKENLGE
Method: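 Universal 'all 10-mer' protein binding microarrays (Agilent AMADID 015681) probed with GST-tagged S. cerevisiae TFs (full-length or DBD) made by in vitro transcription/translation (PURExpress), about 100-200 nM. Bound TF was detected with fluorescent anti-GST. Each ungapped 8-mer (which stands for itself and its reverse complement) is scored by the PBM enrichment score (E-score), a modified Wilcoxon-Mann-Whitney statistic from -0.5 to +0.5, computed with the Universal PBM Analysis Suite. Scale: above 0.35 generally sequence-specific binding.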

Sequence | PBM E-score
CACAATCA | 0.00768
CAGCAAAA | -0.0176
ATATAAAG | 0.0639
CTAAAGTC | -0.0167
ACGAAATA | 0.11
AGGCCGAC | 0.0134
CGATAGCA | -0.114
AAGTGTCA | -0.293
AGATTCAC | -0.157
CCAATCGC | -0.072
AAATTGAT | 0.159
ATATTCCA | 0.16
AGGATGAA | -0.0513
GTCGGACA | 0.193
AATCCTCA | -0.0565
ATTCGATC | 0.111
CCCCATCG | -0.0742
CCGGCTCC | 0.293
GACTCCGA | -0.0256
CTGCCGAA | 0.297
ACAATCGG | 0.307
GCGGAAAA | 0.216
AGTTCCAG | -0.101
ATGGAGAC | -0.176
GTTCCGCA | 0.268

Sequence | PBM E-score
AGCTAGAT | -0.104
CTCCGGCC | 0.125
CACGGCCA | 0.131
ATACCGAA | 0.322
GCATCCCC | -0.168
ATCCGGAG | 0.398
CCGGTAAA | 0.321
GCCCGGCC | 0.242
ACGGCGAT | 0.188
CTTGGTGA | -0.0525
ACGGTTGC | -0.129
AGGATAGA | 0.0167
TAGCACGA | 0.0455
GGCGCCTA | -0.0826
AAGCAGTA | -0.209
GCGCGGGA | 0.0199
CGCCGGCA | 0.345
GCTGTTTA | 0.141
AAGCCACC | -0.342
CTGCCGGC | 0.369
AGTACTAG | 0.0969
TCCGGAAA | 0.449
CAAATGAG | -0.104
GATAACAC | 0.0102
AGCGCCAA | -0.231

Sequence | PBM E-score
AAGCTATC | 0.191
AAACCCCG | 0.0829
ATCCCATC | -0.19
GTCCGGTA | 0.206
ATTTTTAA | 0.333
GAACAATA | 0.313
AATTCCGC | 0.208
GCGGATCA | 0.105
ATGGGCAC | -0.072
CACCCGTG | -0.169
ATAGAACA | -0.0179
AGGCATAT | 0.0107
ACGGCACA | 0.0865
CGGGACGC | -0.0137
CCGGCGAA | 0.35
CCGGATAC | 0.257
ATTTGGCA | 0.0517
AAATGAGC | 0.038
CTACCCAC | -0.304
CCGACTTC | -0.243
CCGGAATC | 0.336
GGGATAAC | -0.0432
CGTGCGTC | 0.0693
CGGAAGCC | 0.211
AGTTCTAT | -0.0389

Sequence | PBM E-score
GATTCGGA | 0.329
CCACCGGG | -0.00255
ATACGGAC | 0.117
ATATTCCG | 0.38
AGTAATAG | -0.00505
ACCGGAGC | 0.247
CCGAAAAA | 0.371
CAAGCAGC | -0.149
ATAATATA | 0.323
AAATCGGG | 0.0884
ACCGGAGA | 0.33
CATCGGAA | 0.278
GCCGGCGC | 0.406
AACCGGGT | 0.202
ACCGAAAG | 0.181
ATCCGGCA | 0.296
CGGCACCG | 0.346
CGGGAATA | 0.3
ACGGAACT | 0.197
CGTTTCAC | 0.135
GTTAGAAA | 0.184
GATCCGAC | 0.0808
CCTTGCCG | 0.124
AAACTCCT | -0.18
GTATAAAC | 0.256

Sequence | PBM E-score
ACGCCAGA | -0.132
AAAGCCGT | 0.262
ACCCTCGT | -0.116
ACCTTTTC | -0.076
AAATCCGT | 0.181
CTATAACA | -0.0394
ATTTCTCC | 0.122
TATGTACA | -0.0329
CAATTCCC | 0.178
AGTGAGAA | 0.118
CCTGAAAC | 0.15
GCTCCGAA | 0.298
CCTTGCTC | -0.141
GGCGATTA | 0.0843
ATTTTCGC | 0.111
CGGAACAG | 0.338
CCTTCGCA | -0.0813
TCCCGGAA | 0.391
TGATAAAA | 0.178
ACGGCCAA | 0.192
ATCTCGGA | 0.31
AGTTGTAG | 0.0893
TAGCCGAA | 0.276
CCAAGCGG | -0.15
ATCGCGGA | -0.00991

Sequence | PBM E-score
ATATAAAT | 0.305
ATTCTGCA | 0.124
CCAACCAC | -0.0234
ATCCATAA | 0.168
ATCGTGGC | -0.101
ATGCCAGA | 0.0873
GTTTAATA | 0.155
GACTCAAC | 0.0381
CCGGCAAA | 0.374
CCCGGCCC | 0.161
GTATCGGA | 0.208
GGCGGAAC | 0.199
CCGGGTAC | 0.117
AATCGTAT | 0.039
TCAGGGGA | -0.252
ACCATTCC | 0.0171
TGCCCGAA | 0.0801
CTTTCCGC | 0.187
ACGGCTTC | 0.0891
CGGAATGC | 0.249
CGGTACCG | 0.32
AAGCAGAC | -0.195
CGGCCGAA | 0.415
GAGTGCAC | -0.0537
ATGTCCGG | 0.373

Sequence | PBM E-score
CAAAATGA | 0.0065
CGGTTAAG | 0.269
CCCGCGGG | 0.3
AGTCCGAT | 0.19
AATCGGGT | 0.173
ATACGACC | -0.182
CTGGAATC | -0.192
TCGGAACA | 0.408
ATGCGGCC | 0.109
CGGAGCGC | 0.107
CCTGGTAC | -0.0559
ACTTCCGG | 0.335
AACGGTTA | 0.0289
TCTCGGCA | 0.35
ATTGCCCA | -0.102
AGTTAGTG | 0.00554
CATTCCGG | 0.318
AATTTCCG | 0.406
CCAGCCTA | -0.206
ACAACGGT | -0.0406
CTATATAC | 0.247
CAAATTTA | 0.119
